Where “and” joins values, the source holds several entries; their conditions need not be identical. Equal entries are not always repeated. Compounds without any hit were thinned out: in the full panel of roughly 79,000, 15% have a hit. Some compounds were tested as several samples or in several runs, with calls that do not always agree. Calls of active or inactive are those of the source. Cut-off read from the data, not from the text of the source: active = growth inhibition above about 70%; inactive = the rest.
What was measured:
[1] = NCI Yeast Anticancer Drug Screen. Data for the rad50 strain (AID 155);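 note: 0% = growth of vehicle-only cultures of the same strain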; settings: S. cerevisiae rad50 strain growth inhibition, stronger effect = higher value
Method in brief: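 Vehicle-treated cultures provide the reference for the growth inhibition reported for compound-exposed, repair-deficient yeast.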

[2] = NCI Yeast Anticancer Drug Screen. Data for the mec2-1 strain (AID 157); settings: S. cerevisiae mec2-1 strain, stronger effect = higher value
Method in brief: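 Growth inhibition is read against vehicle-treated controls after compound exposure of the mec2-1 yeast strain, which is defective in DNA damage repair or cell cycle control.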

[3] = NCI Yeast Anticancer Drug Screen. Data for the sgs1 mgt1 strain (AID 161);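 note: 0% = growth of cultures given vehicle only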; settings: S. cerevisiae sgs1 mgt1 strain, stronger effect = higher value
Method in brief: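 Percent growth inhibition was derived by comparing compound-exposed mutant yeast with vehicle-exposed cultures. The strain carries alterations in DNA damage repair.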

[4] = NCI Yeast Anticancer Drug Screen. Data for the cln2 rad14 strain (AID 165);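 note: 0% = growth equal to vehicle treated cultures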; settings: S. cerevisiae cln2 rad14 strain, stronger effect = higher value
Method in brief: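 Growth inhibition, relative to vehicle-treated controls, is the read-out. The test organism is a yeast strain with defined genetic alterations, cln2 rad14.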

[5] = NCI Yeast Anticancer Drug Screen. Data for the bub3 strain (AID 167); settings: S. cerevisiae bub3 mutant strain, stronger effect = higher value
Method in brief: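 Mutant yeast screening strain plus compound; vehicle-treated cultures serve as the 0% inhibition reference.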

[6] = NCI Yeast Anticancer Drug Screen. Data for the mlh1 rad18 strain (AID 175); settings: S. cerevisiae mlh1 rad18 strain growth inhibition, stronger effect = higher value
Method in brief: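 Cells of a genetically altered yeast strain, deficient in DNA damage repair, were treated with compound. Their growth was then compared with that of vehicle-treated cultures to give inhibition.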

[7] = at 5.0 µM (retest, dose inferred, filed as 0.5)
[8] = at 50.0 µM (retest, dose inferred, filed as 5.0)

Structure (SMILES) | growth inhibition [1, 7] | growth inhibition [1, 8] | growth inhibition ([1]; at 50.0 µM) | growth inhibition [2, 7] | growth inhibition [2, 8] | growth inhibition ([2]; at 50.0 µM) | growth inhibition [3, 7] | growth inhibition [3, 8] | growth inhibition ([3]; at 50.0 µM) | growth inhibition [4, 7] | growth inhibition [4, 8] | growth inhibition ([4]; at 50.0 µM) | growth inhibition [5, 7] | growth inhibition [5, 8] | growth inhibition ([5]; at 50.0 µM) | growth inhibition [6, 7] | growth inhibition [6, 8] | growth inhibition ([6]; at 50.0 µM)
CCCCCCCCCCCCOC(=O)C(C)OC(C)=O (stereo not given) | 1% (inactive) and 2% (inactive) | 99% (active) and 97% (active) | 98.8% (active) and 98.9% (active) | -1% (inactive) and 1% (inactive) | 99% (active) and 98% (active) | 98.5% (active) and 98.8% (active) | 2% (inactive) and 5% (inactive) | 99% (active) | 99.2% (active) and 7.6% (inactive) | -1% (inactive) and 5% (inactive) | 97% (active) and 92% (active) | 98.8% (active) and 96.5% (active) | 1% (inactive) | 99% (active) and 96% (active) | 98% (active) and 99.1% (active) | -10% (inactive) and 2% (inactive) | 99% (active) | 98.7% (active) and 99% (active)
COc1ccc(C2c3cc4c(cc3OC(NNC(N)=O)C2C)OCO4)cc1 (stereo not given) | -1% (inactive) | 96% (active) | 84.5% (active) | -36% (inactive) | 96% (active) | 80.4% (active) | -38% (inactive) | 96% (active) | 87.8% (active) | -4% (inactive) | 95% (active) | 76% (active) | -34% (inactive) | 99% (active) | 85.8% (active) | 6% (inactive) | 97% (active) | 85.8% (active)
CCCN(CCC)C(=S)N/N=C/c1ccccn1 | 99% (active) | 99% (active) | 90.5% (active) | 99% (active) | 100% (active) | 93.1% (active) | 98% (active) | 99% (active) | 92.4% (active) | 98% (active) | 100% (active) | 93.5% (active) | 99% (active) | 100% (active) | 92.5% (active) | 99% (active) | 99% (active) | 89.8% (active)
O=C(/C(=C\c1ccc(Cl)c(Cl)c1)c1ccccc1)c1ccc(O)cc1 | 51% (inactive) | 91% (active) | 94% (active) | 39% (inactive) | 95% (active) | 93.9% (active) | 48% (inactive) | 93% (active) | 94.1% (active) | 42% (inactive) | 93% (active) | 92.2% (active) | 43% (inactive) | 94% (active) | 91.8% (active) | 54% (inactive) | 92% (active) | 93.2% (active)
Nc1ncnc2c1ncn2CCCl | 2% (inactive) | -4% (inactive) | 8.2% (inactive) | -2% (inactive) | 5% (inactive) | -1.35% (inactive) | 2% (inactive) | 10% (inactive) | 14.3% (inactive) | -7% (inactive) | 5% (inactive) | -6.85% (inactive) | -2% (inactive) | 6% (inactive) | 32.4% (inactive) | -2% (inactive) | -4% (inactive) | 50.2% (inactive)
Cc1cc2c(c(Br)c1O)Oc1c(cc(C)c(O)c1Br)C21OC(=O)c2ccccc21 | 52% (inactive) | 98% (active) | 90.7% (active) | 42% (inactive) | 99% (active) | 93% (active) | 55% (inactive) | 99% (active) | 92.6% (active) | 36% (inactive) | 98% (active) | 92.5% (active) | 52% (inactive) | 99% (active) | 91% (active) | 77% (active) | 98% (active) | 90% (active)
O=C1Nc2ccccc2C1(O)C/C(=N/O)c1ccc2ccccc2c1 (stereo not given) | 34% (inactive) | 36% (inactive) | 35.1% (inactive) | 27% (inactive) | 40% (inactive) | 13.9% (inactive) | 71% (active) | 51% (inactive) | 49.5% (inactive) | 52% (inactive) | 44% (inactive) | 38% (inactive) | 47% (inactive) | 77% (active) | 14.9% (inactive) | 40% (inactive) | 64% (inactive) | 66.5% (inactive)
O=C1C=CC(=CC=C2C=CN(CCCCCCCCCCCO)C=C2)C=C1 | 12% (inactive) and 36% (inactive) | 93% (active) and 3% (inactive) | 88.8% (active) and 49.2% (inactive) | 6% (inactive) and 40% (inactive) | 90% (active) and -2% (inactive) | 85.5% (active) and 65% (inactive) | -10% (inactive) and 44% (inactive) | 93% (active) and 2% (inactive) | 87.6% (active) and 62.8% (inactive) | 7% (inactive) and 18% (inactive) | 91% (active) and -8% (inactive) | 82.7% (active) and 57.4% (inactive) | -3% (inactive) and 34% (inactive) | 98% (active) and 2% (inactive) | 83% (active) and 50.6% (inactive) | 10% (inactive) and 37% (inactive) | 80% (active) and 1% (inactive) | 88% (active) and 59.2% (inactive)
c1ccc(-c2[nH]c3ccccc3c2-c2ccccn2)cc1 | 3% (inactive) | 8% (inactive) | 91.8% (active) | -2% (inactive) | -2% (inactive) | 99.3% (active) | 4% (inactive) | 23% (inactive) | 95.6% (active) | 4% (inactive) | 8% (inactive) | 99.1% (active) | 0% (inactive) | 2% (inactive) | 98.7% (active) | 5% (inactive) | 13% (inactive) | 98.8% (active)
CCOC(=O)c1c[nH]c2c([N+](=O)[O-])cc(OC)cc2c1=O | -1% (inactive) | 32% (inactive) | 10.6% (inactive) and 61.4% (inactive) | 2% (inactive) | 21% (inactive) | 40.1% (inactive) and 35.2% (inactive) | 3% (inactive) | 41% (inactive) | 36% (inactive) and 16.3% (inactive) | -6% (inactive) | 24% (inactive) | -11.7% (inactive) and -10.1% (inactive) | 2% (inactive) | 46% (inactive) | 18.6% (inactive) and 61% (inactive) | 6% (inactive) | 42% (inactive) | 56.9% (inactive) and 73% (active)
Cn1c(N)nc(=O)c2[nH]cnc21 | -1% (inactive) | -1% (inactive) | -4.3% (inactive) | -1% (inactive) | -2% (inactive) | 11.8% (inactive) | -3% (inactive) | -4% (inactive) | 6.9% (inactive) | 2% (inactive) | -3% (inactive) | 86.8% (active) | 1% (inactive) | -3% (inactive) | -9.25% (inactive) | -3% (inactive) | 0% (inactive) | -17.2% (inactive)
Oc1ccccc1C=Nc1ccccc1O | 22% (inactive) | 32% (inactive) | 59.2% (inactive) and 56.2% (inactive) | 8% (inactive) | 22% (inactive) | 36.7% (inactive) and 41.9% (inactive) | 7% (inactive) | 16% (inactive) | 35.5% (inactive) and 42.1% (inactive) | -5% (inactive) | 5% (inactive) | 17.2% (inactive) and 32.1% (inactive) | 79% (active) | 65% (inactive) | 54.4% (inactive) and 72.1% (active) | 38% (inactive) | 47% (inactive) | 49.8% (inactive) and 29.6% (inactive)
COC1CC2CCC(C)[C@](O)(O2)C(=O)C(=O)N2CCCCC2C(=O)OC(C(C)CC2CCC(O)C(OC)C2)CC(=O)C(C)C=C(C)C(OC(=O)CN(C)C)C(OC)C(=O)C(C)CC(C)/C=C/C=C/C=C\1C (stereo not given in full) | 37% (inactive) | 97% (active) | 89% (active) | 46% (inactive) | 97% (active) | 92.5% (active) | 97% (active) | 96% (active) | 92% (active) | 95% (active) | 94% (active) | 85.4% (active) | 50% (inactive) | 98% (active) | 91.7% (active) | 97% (active) | 96% (active) | 89.8% (active)
CC(CCc1nc2ccccc2s1)(c1ccc(O)cc1)c1ccc(O)cc1 | 27% (inactive) | 99% (active) | 99.5% (active) | -5% (inactive) | 100% (active) | 99.7% (active) | 15% (inactive) | 100% (active) | 99.3% (active) | 6% (inactive) | 99% (active) | 98.3% (active) | -12% (inactive) | 99% (active) | 99.2% (active) | 11% (inactive) | 100% (active) | 99.2% (active)
Nc1cc2ccccc2c2c1ccc1ccccc12 | -159% (inactive) and 6% (inactive) | 4% (inactive) and 95% (active) | 96.5% (active) and 89.7% (active) | -48% (inactive) and 1% (inactive) | 8% (inactive) and 97% (active) | 96.9% (active) and 94.2% (active) | -66% (inactive) and 14% (inactive) | -18% (inactive) and 64% (inactive) | 97.8% (active) and 92.5% (active) | -56% (inactive) and -2% (inactive) | 24% (inactive) and 95% (active) | 95.3% (active) and 90.5% (active) | -64% (inactive) and -4% (inactive) | -2% (inactive) and 96% (active) | 97.6% (active) and 91.4% (active) | -125% (inactive) and 3% (inactive) | -40% (inactive) and 96% (active) | 96.4% (active) and 90.7% (active)

Reference: PubChem BioAssay (NCI)
